Sampled rows, rich in hits. Any-hit rate of the full collection: about 3.5%.
BoNT F protease: inhibitors of Botulinum neurotoxin F light chain protease; Multiplex microsphere protease cleavage assay, flow cytometry; inhibition, % at 10 µM; hit rate 0.22% among 360,000; in the data active = inhibition above about 35%, passing the limit was not always enough; inconclusive = no clear call, values can overlap the other calls; note: plate controls were buffer without enzyme for full effect and enzyme alone for no effect
BoNT A protease: inhibitors of Botulinum neurotoxin A light chain protease. inhibition, % at 10 µM. AID 588499. multiplex microsphere protease substrate cleavage, flow cytometry. hit rate 0.17% among 360,000; note: plate controls were buffer without enzyme for full effect and enzyme alone for no effect
Autofluor counter: counter-screen for toxin protease inhibitors: compound fluorescence; compound autofluorescence counterscreen, microsphere flow cytometry; hits give high values; fluorescence intensity (test concentration not listed); hit rate 3.1% among 360,000; AID 624483; in the data active = fluorescence intensity above about 16000; inconclusive = no clear call, values can overlap the other calls
Anthrax LF inh2: blocks Bacillus anthracis lethal factor protease; hit rate 0.12% among 360,000; P15917; multiplex microsphere protease cleavage assay, LF; AID 588501; inhibition, % at 10 µM; note: plate controls were buffer without enzyme for full effect and enzyme alone for no effect
Target sequence (P15917 whole entry, looked up): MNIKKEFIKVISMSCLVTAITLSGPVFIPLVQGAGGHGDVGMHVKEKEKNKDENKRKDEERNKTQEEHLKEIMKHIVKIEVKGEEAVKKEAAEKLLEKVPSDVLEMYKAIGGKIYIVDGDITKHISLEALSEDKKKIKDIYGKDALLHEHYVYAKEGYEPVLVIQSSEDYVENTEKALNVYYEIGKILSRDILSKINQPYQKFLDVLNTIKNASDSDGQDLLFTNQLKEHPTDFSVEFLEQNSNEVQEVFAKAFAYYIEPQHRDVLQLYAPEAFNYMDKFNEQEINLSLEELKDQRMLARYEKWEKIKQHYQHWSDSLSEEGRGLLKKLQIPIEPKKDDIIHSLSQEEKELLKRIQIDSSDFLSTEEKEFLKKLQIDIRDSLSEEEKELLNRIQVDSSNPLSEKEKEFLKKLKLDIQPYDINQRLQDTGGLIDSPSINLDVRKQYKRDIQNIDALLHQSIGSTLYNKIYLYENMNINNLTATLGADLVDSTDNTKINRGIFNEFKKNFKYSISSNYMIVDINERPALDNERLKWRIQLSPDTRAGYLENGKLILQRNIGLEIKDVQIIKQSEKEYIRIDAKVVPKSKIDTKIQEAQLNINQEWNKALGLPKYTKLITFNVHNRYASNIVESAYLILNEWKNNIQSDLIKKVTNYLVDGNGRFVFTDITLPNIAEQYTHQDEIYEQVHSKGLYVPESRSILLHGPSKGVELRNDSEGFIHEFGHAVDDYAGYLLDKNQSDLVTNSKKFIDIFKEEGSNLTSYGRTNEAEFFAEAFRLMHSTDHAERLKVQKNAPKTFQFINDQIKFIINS
* hit, by the source's call; ? = inconclusive. Cut-off read from the data, not from the text of the source, unless noted: active = inhibition above about 30%; inconclusive = no clear call, values can overlap the other calls; inactive = below that.

SMILES	BoNT F protease	BoNT A protease	Autofluor counter	Anthrax LF inh2
NNC(=O)c1ccc(CN2CCCCC2)o1	-4.6	-0.8	2636	0.2
COc1ccc(CNc2oc(Cc3cccc4ccccc34)nc2C#N)cc1	-17.8	0.6	2906	-3.8
Cc1cc(C(F)(F)F)nn1Cc1n[nH]c(=S)n1-c1ccc(Cl)cc1	1.0	0.5	19410*	2.8
O=C(Nc1ccccc1C(F)(F)F)c1cc(S(=O)(=O)N2CCC3(CC2)OCCO3)ccc1F	-1.4	-0.9	23758*	-1.0
FC(F)(F)c1ccc2c(c1)n(Cc1ccccc1)c1[n+]2CCCCC1	17.0	7.4	20850*	-1.6
CN(C)S(=O)(=O)N1CCN(c2ccc(Cl)cc2)CC1	-0.5	0.3	16470*	-2.3
Cc1cc2ccccc2c(=O)n1CC(=O)NCC(=O)N1CCN(c2ccccc2)CC1	-4.6	-2.7	23551*	-2.8
CCC(C)NC(=O)COc1ccc(Br)c(C)c1 (stereo not drawn)	-3.0	-1.1	20456*	-3.5
CCn1c(SCC(=O)Nc2nc(C)c(C)s2)nnc1-c1cccnc1	-6.5	-4.9	17323*	-1.0
CCOc1ccccc1NC(=O)c1cc2ccccc2o1	-13.8	-0.5	3566	-5.7
COC(=O)c1cc(OC)c(OC)cc1NC(=O)CSc1nnc(-c2cccnc2)n1C	-6.3	-3.7	20945*	1.0
C=CCN1C=CC(=O)[C@@H](OC(=O)Nc2ccc(Br)cc2)[C@H]1c1ccccc1Br	0.9	0.1	3726	-0.1
Cc1ccc(NC(=O)c2ccccn2)c(Br)c1	-8.5	0.1	4142	1.5
Cc1ccc(C(=O)N2CCSCC2)cc1	0.4	0.7	20353*	-2.6
CCN(CC)C(=O)C(C)OC(=O)COc1ccc(Cl)cc1C (stereo not drawn)	-2.3	-1.2	22121*	-3.2
COC(=O)c1ccc(=O)n(CC(=O)c2ccc(Cl)cc2)c1	-3.3	0.0	4584	-5.1
O=c1c2ccccc2nc(-c2ccccc2)n1CCCN1CCOCC1	-5.1	-1.5	16595*	-3.4
O=C(c1ccccc1)c1ccc(O)c(O)c1O	-27.6	-0.7	5308	-5.1
O=C(CSc1nc(C2CC2)nc2ccccc12)N1c2ccccc2Sc2ccc(C(F)(F)F)cc21	-3.0	-0.9	21370*	-2.3
CCOc1cc2[nH]c(=S)n(C3CC3)c(=O)c2cc1OCC	-1.4	0.3	3956	0.6
Cc1nc(C(F)(F)F)ccc1C(=O)N1CCCC(C(=O)O)CC1 (stereo not drawn)	5.3	-0.2	3763	-0.4
CC1(C)Cc2nc(Cl)c(C#N)cc2CO1	4.3	-0.1	3589	4.7
OCCC#Cc1ccc(CN2CCN(C3CCCCC3)C(CCO)C2)cc1 (stereo not drawn)	-2.3	-0.3	2061	0.9
CCOC(=O)c1cnn(-c2cc(C(C)(C)C)nc3c(-c4ccccc4)c(C)nn23)c1N	-10.8	?	26542*	-4.1
COc1cc(SC)ccc1C(=O)N1CCN(c2ccccc2OC)CC1	-0.8	-0.1	4787	2.7
SMILES	BoNT F protease	BoNT A protease	Autofluor counter	Anthrax LF inh2
CCN(CC)C(=O)CSc1nnc(CCNC(=O)OC(C)(C)C)o1	-1.1	-0.2	23519*	-0.1
COc1ccccc1Nc1nnc(SCC(=O)N2CCCC2)s1	0.6	?	23377*	0.4
CC1=CC(C)(C)N2C(=O)C3(C(C#N)=C(N)Oc4cc(O)ccc43)c3c(C)c(C)cc1c32 (stereo not drawn)	-1.9	-1.8	23874*	-1.5
O=C(c1ccccc1)N1N=C(c2ccccc2)CC1c1ccc2nccnc2c1 (stereo not drawn)	6.7	1.2	11224	0.5
Cc1cc2ccccn2c1C(=O)Nc1cccc(Cl)c1	-8.6	-1.5	4680	-0.5
CCN(c1cccc(C)c1)S(=O)(=O)c1cccc(C(=O)O)c1	0.2	1.6	23200*	0.2
Cn1c(=O)c(NC2CCCCC2)c2c3c(cccc31)C(=O)c1ccccc1-2	10.7	44.3*	8853	23.3
COCCOn1c(SCCOC)nc2ccccc2c1=O	?	?	4172	?
FC(F)(F)Oc1ccccc1C(c1nnnn1C1CCCC1)N1CCN(C/C=C/c2ccccc2)CC1 (stereo not drawn)	-16.6	-1.8	6144	-7.6
Cc1cccc(-n2nnnc2SCC(=O)c2cc(C)n(Cc3ccco3)c2C)c1	-0.3	?	22516*	-0.1
Cc1c(C(=O)NCc2ccccn2)sc2nc(-c3ccccc3)cn12	-4.6	0.2	4195	-12.5
Cc1ccc2c(c1)CCCN2C(=O)c1cccs1	-4.2	-1.8	20191*	1.5
C[C@H]1CN([C@@H](C)CO)C(=O)c2cccc(NC(=O)c3cnccn3)c2O[C@@H]1CN(C)S(=O)(=O)c1ccc(F)cc1	-3.7	0.2	2786	-0.4
COC(=O)Cc1c(C)nc2nc(-c3ccc(OC)cc3)[nH]n2c1=O	3.9	-0.1	22942*	-0.2
CCCCNC(=O)C1(C)CCCCN1C(=O)c1cc(C#N)cs1 (stereo not drawn)	3.5	0.2	2773	-8.2
CC(=O)c1ccc(-n2c(CCC(=O)O)ccc2-c2cccs2)cc1	-1.2	1.4	9453	0.3
CCCOc1cc(N(CC)CC)ccc1/C=C(/C#N)c1nc2ccc(C)cc2[nH]1	44.7*	3.4	23823*	1.8
COC(=O)c1ccc(NC(=O)CSc2nnc(-c3ccccc3)n2C)cc1	3.4	-0.5	4571	0.7
COCCn1c(Cc2ccccc2)nnc1SCC(=O)N(C)C	2.2	1.3	21939*	1.0
CSc1ccc(C(=S)N2CCN(C(c3ccccc3)c3ccccc3)CC2)cc1	-5.1	-2.3	25174*	-2.4
CCCCS/C(=C(/C#N)C(N)=O)c1cc2c([nH]1)CCCC2	-0.5	?	22456*	-3.1
CN(CCc1ccccn1)Cc1ccc(Cl)cc1Cl	-3.1	-4.3	24561*	0.4
COc1cc(C2CC(=O)N(CC(=O)NCc3ccco3)c3ccccc3S2)cc(OC)c1OC (stereo not drawn)	-1.9	-0.8	24105*	-1.2
COc1ccccc1C(=O)Nc1ccc2c(c1)OCCO2	-3.6	0.0	2748	-0.4
NC(=O)c1ccccc1NC(=O)Nc1cccc(Cl)c1	-5.9	-1.4	20064*	1.0
SMILES	BoNT F protease	BoNT A protease	Autofluor counter	Anthrax LF inh2
Cc1ccc2c(c1)N(CC(=O)NCCCN1CCOCC1)C(=O)C(C(C)C)O2 (stereo not drawn)	-3.2	-1.2	6472	-0.4
COc1ccccc1NC(=O)c1ccc(NC(=O)CN2C(=O)CN(C)C2=O)cc1	-2.1	0.3	4026	6.4
CC1(C(=O)N/N=C/c2ccc3c(c2)OCO3)CC1(Br)Br (stereo not drawn)	6.0	1.5	5204	3.3
COc1cc2[nH]c(=O)n(CCCCCC(=O)NCCc3c[nH]c4ccccc34)c(=O)c2cc1OC	2.1	-0.1	3501	-3.2
Cc1ccc(C(=O)Nc2c3c(nn2C(C)(C)C)CS(=O)(=O)C3)cc1[N+](=O)[O-]	4.3	1.4	4141	1.5
COC(=O)c1c(NC(=O)c2ccccc2)sc2c1CC(C)(C)OC2	-2.1	?	16350*	-12.5
O=C(CCN1C(=O)c2ccccc2C1=O)Nc1ccc(S(=O)(=O)N2CCOCC2)cc1	-6.0	-6.5	22292*	-2.2
CC1ON=C(c2cccc3ccccc23)N(C)C1=O (stereo not drawn)	-2.6	0.2	5721	-3.9
O=C(CCCOc1ccc(Cl)cc1Cl)N1CCN(c2ccccn2)CC1	-3.3	-2.7	16837*	-4.9
CC(C)c1ccccc1NC(=O)c1cnccn1	-5.2	?	25411*	-1.5
CCN(CC(=O)Nc1ccc(OC)cc1)C(=O)c1ccc(N2C(=O)CCC2=O)cc1	-8.4	-1.1	3435	-1.0
O=C(c1ccccc1OCc1ccccc1Br)N1CCN(c2ncccn2)CC1	-5.2	-0.6	16398*	-1.1
Clc1ccccc1OCCCCN1CCCCC1	-22.3	-0.7	3645	-2.4

Source: PubChem BioAssay (NMMLSC)
